Compounds without any hit were thinned out: in the full panel of roughly 83,000, 20% have a hit.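 For each line, cells grew in 96-well plates with the test compound present at a single concentration for 48 hours.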 A number with no mark means an inactive call. Active and inactive are the calls of the source. The calls were made as follows: active = growth percent below 10; inactive = the rest.
Columns and labels:
Experiment in all cases: NCI-60 one-dose screen, 48 h (100 = growth as untreated, 0 = no growth, -100 = all killed)
Settings in all cases: 10 µM unless noted
SR leukemia = system: SR leukemia
RPMI-8226 leukemia = system: RPMI-8226 leukemia
OVCAR-8 ovarian = system: OVCAR-8 ovarian
OVCAR-5 ovarian = system: OVCAR-5 ovarian
OVCAR-4 ovarian = system: OVCAR-4 ovarian
SK-OV-3 ovarian = system: SK-OV-3 ovarian
IGROV1 ovarian = system: IGROV1 ovarian
OVCAR-3 ovarian = system: OVCAR-3 ovarian
HS 578T breast = system: HS 578T breast
NCI/ADR-RES ovarian = system: NCI/ADR-RES ovarian

Row | SMILES | growth (SR leukemia) | growth (RPMI-8226 leukemia) | growth (OVCAR-8 ovarian) | growth (OVCAR-5 ovarian) | growth (OVCAR-4 ovarian) | growth (SK-OV-3 ovarian) | growth (IGROV1 ovarian) | growth (OVCAR-3 ovarian) | growth (HS 578T breast) | growth (NCI/ADR-RES ovarian)
1 | Nc1c(C(=O)Nc2cccc(Cl)c2)sc2nc3c(cc12)CCCC3 | 53.9% | 93.6% | 93% | 93.4% | 90.9% | 96.2% | 106% | 103% | 97.7% | 101%
2 | Cc1ccc(C(=O)c2ccc(CC(=O)N=Nc3c(O)[nH]c4ccc(Br)cc34)n2C)cc1 | 101% | 92.7% | 94.9% | 91.7% | 97.6% | 91.3% | 77.5% | 105% | 99.6% | 87.7%
3 | CCNC(=O)Oc1ccc(/C(=C(/CC)Cc2ccccc2)c2ccc(OCCN3CCCC3)cc2)cc1 | 75.5% | 77.7% | 94.1% | 94.6% | 93.3% | 88.5% | 91.5% | 96.9% | 93.5% | 97.9%
4 | C[n+]1ccc(CCc2c[nH]c3ccccc23)cc1 | 83.8% | 94% | 107% | 86.5% | 99.4% | 77.3% | 87.7% | 107% | 104% | 105%
5 | Cc1n[nH]c2ccc(Br)cc2c1=O | 100% | 98.1% | 110% | 102% | 125% | 98.6% | 99.6% | 109% | 101% | 110%
6 | CC/C=C\C[C@H](O)C/C=C1/C(=O)C=C[C@@H]1C/C=C\CCCC(=O)O | 10.3% | 10.1% | 20% | 128% | 74.8% | 116% | 99.2% | 14.8% | 85% | 78.3%
7 | O=S1(=O)C=C(c2ccccc2)C(c2ccccc2)=C1 | -3.82% (active) | 4.61% (active) | 6.07% (active) | 85.1% | 27.6% | 88.8% | 11.7% | -86% (active) | -5.2% (active) | 8.7% (active)
8 | COc1cccc(CCNc2ncnc3c2ncn3Cc2nnc3c4ccccc4c(Cl)nn23)c1 | 33.5% | 48.8% | 40.3% | 102% | 57.5% | 3.23% (active) | 40% | 64% | 40.8% | 40.7%
9 | Cc1ccc(-c2nc(/C=C3/C(=O)Nc4ccc(F)cc43)c3ccccn23)cc1 | 58% | 89.7% | 69.6% | 69.2% | 63.4% | 98% | 55% | 110% | 99.2% | 85.3%
10 | CCS/C(Nc1ccccc1)=C(\C#N)C(=O)Nc1ccc(OC)cc1 | 6.62% (active) | 25.2% | 31.2% | 63.1% | 66.7% | 22.4% | 55.7% | -12.1% (active) | 27.4% | -0.669% (active)
11 | CN(CCC(=O)c1ccccc1)CCC(=O)c1ccccc1 | 49.9% | 50.8% | 93.2% | 95.5% | 103% | 99.8% | 95.3% | 113% | 100% | 86.5%
12 | C=C1CC[C@@H]2C(C)(C)[C@@H](O)CC[C@@]2(C)[C@@H]1COc1ccc2ccc(=O)oc2c1 | 73.2% | 50.7% | 83.4% | 117% | 67.5% | 112% | 95.3% | 78.3% | 101% | 61.7%
13 | CC1C=CC(OC(=O)C(C)(O)CCC(O)(C(=O)OC2CC(O)C(C(C)C)CC2(C)O)C(C)C)(C(C)C)CC1 (stereo not given) | -24.7% [4.63 µM] (active) | -39.7% [4.63 µM] (active) | -9.1% [4.63 µM] (active) | -85.3% [4.63 µM] (active) | -90.5% [4.63 µM] (active) | -91.5% [4.63 µM] (active) | -70.6% [4.63 µM] (active) | -94.3% [4.63 µM] (active) | 22.4% [4.63 µM] | -9.57% [4.63 µM] (active)
14 | NC(N)=NS(=O)(=O)c1ccc(NC2=C(I)C(=O)c3ncccc3C2=O)cc1 | 104% | 104% | 97.2% | 112% | 93% | 87.8% | 97.5% | 95.3% | 103% | 94.1%
15 | Cc1ccc2nc(NC(=O)CSc3nc(-c4ccccc4)c(C#N)c4nnnn34)sc2c1 | 72.8% | 117% | 108% | 113% | 101% | 100% | 102% | 122% | 98% | 106%
16 | Cc1nc2c(=O)nc3s/c(=C\c4ccco4)c(=O)n3c2nc1C | 94.2% | 116% | 96.1% | 101% | 101% | 102% | 93.4% | 105% | -95.1% (active) | 93.5%
17 | CC1(C)[C@@H](O[C@@H]2OC[C@@H](O[C@@H]3O[C@H](CO)[C@@H](O)[C@H](O)[C@H]3O[C@@H]3OC[C@@H](O)[C@H](O)[C@H]3O)[C@H](O)[C@H]2O[C@@H]2O[C@H](CO)[C@@H](O)[C@H](O)[C@H]2O)CC[C@]2(C)[C@H]3CC[C@]45OC[C@@]6(CC[C@](C)(C=O)C[C@H]64)[C@H](O)C[C@@]5(C)[C@]3(C)CC[C@@H]12 | -37% (active) | -44% (active) | -48.9% (active) | -76.8% (active) | -67.1% (active) | -98.4% (active) | -71.7% (active) | -72.6% (active) | -31.2% (active) | -21.7% (active)
18 | CCOc1c(OC)cc2c(c1O)C(=O)N[C@@H]1[C@@H](O)[C@@H](O)[C@H](O)C[C@@H]21 | 89.2% | 103% | 101% | 98.7% | 107% | 98.1% | 102% | 102% | 100% | 110%
19 | C=C1C(=O)O[C@H]2[C@H]1CC/C(CNC(=O)c1c[nH]c3ccc(F)cc13)=C\CC[C@@]1(C)O[C@@H]21 | -28.2% (active) | -20.8% (active) | -33.3% (active) | 19.6% | 49% | 81.7% | 41.7% | -36.7% (active) | 44% | 56.3%
20 | CNC1=C([N+](=O)[O-])C(c2ccc(OC)cc2)C(C#N)=C(c2cccs2)O1 (stereo not given) | 112% | 111% | 103% | 108% | 100% | 110% | 108% | 99.4% | 106% | 107%
21 | S=C(c1ccc2c(c1)OCO2)N1CCN(c2cccc(Cl)c2)CC1 | 11.9% | 24.6% | 38.8% | 44% | 46.3% | 20.6% | 37% | -33.7% (active) | -1.66% (active) | -13% (active)
22 | COc1cc(/C=C2\CN(S(=O)(=O)c3ccccc3)C/C(=C\c3cc(CN4CCCCC4)c(O)c(OC)c3)C2=O)cc(CN2CCCCC2)c1O | -18.6% (active) | -34.9% (active) | -25% (active) | -66.6% (active) | -69.8% (active) | 108% | -51.8% (active) | -86.9% (active) | 0.476% (active) | 5.04% (active)
23 | CC(C)CCN(CCC(C)C)CC(O)c1cc2c(c3ccccc13)CCCC2 (stereo not given) | 11.8% | 49.3% | 81.6% | 71.5% | 78.2% | 76.8% | 64.2% | 85% | 80.6% | 71.8%
24 | CN(Cc1ccccc1)c1nc(Cl)c(C2CC(c3ccccc3)=NN2c2ccccc2)s1 (stereo not given) | 90.8% | 84.8% | 91.5% | 104% | 88.5% | 85.3% | 97.2% | 105% | 103% | 98.1%
25 | CC(C)(C)n1cc(-c2ccnc(NCCCNS(=O)(=O)c3ccc(C(F)(F)F)cc3)c2)c(-c2cccc(F)c2)n1 | 25.2% | 55.9% | 83.1% | 85.4% | 99.7% | 94.2% | 84.1% | 95% | 95% | 76.5%
26 | CC(C)(C)n1cc(-c2ccnc(NCCCNS(=O)(=O)c3cccc4ccccc34)c2)c(-c2cccc(F)c2)n1 | 27.8% | 65.4% | 81.4% | 91.9% | 78.1% | 91.9% | 78.9% | 90.1% | 91.4% | 78.2%
